Screening data from PubChem BioAssay.
Rows were chosen to be rich in hits. Some 1.7% of all compounds tested hit in one or more screens of this group.
p53ts 32C kill = qHTS Screen for Compounds that Selectively Target Cancer Cells with p53 Mutations: Cytotoxicity of p53ts Cells at the Permissive Temperature; H1299-p53A138V at 32C, ATP luminescence viability, 24 h; Potency, µM (titrated, usually from 46.1 µM), without a hit: at the top dose activity change, negative = cytotoxicity, hits mostly cytotoxic; hit rate 0.93% among 130,000;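 further: 0% = DMSO and -100% = full killing by reference compound; nearly all actives have a fitted effect of over 55% in size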
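Viability by ATPlite luminescence after 24 h compound treatment (up to 46 uM) at the permissive 32C. Cells are H1299 carrying p53 A138V. Scale runs from DMSO basal to 100 uM tamoxifen as full kill; AC50 from Hill fits.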
IkB sig inh = IkB Signaling | ABC-DLBCL IkBa-CBG/CBR dual luciferase ratio, 4 h; response scale: scaled: untreated 0%, proteasome inhibitor 100% | Potency, µM (top dose mostly 57.1 µM), for inactives: at the highest dose IkBa stabilization activation | AID 445, 2006 | hit rate 0.04% among 110,000; active means well fitted curve in the direction sought with a large enough effect in the signal ratio, not every such curve was filed as active; inconclusive means small, poorly fitted or top-dose-only effect, or a change in a side signal; the % refers to the signal ratio;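 further: the direction sought is a rising ratio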
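In this assay, an IκBα–CBG68 fusion accumulates when IKK-driven degradation is blocked; native CBR normalizes for cell number. OCI-Ly3 cells were treated 4 h with compound and doxycycline, then green and red light read after Chroma-Glo addition.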
Peg3 imprint = qHTS Assay for Compounds that Induce Erasure of Genomic Imprints; mouse ES Peg3-LacZ reporter, beta-gal luminescence, 40 h; Potency, µM (top dose mostly 60.7 µM), without a hit: at the top dose activity change, positive = activation, usual class: activators; hit rate 0.02% among 110,000; AID 1948, 2009
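Imprint erasure is scored as LacZ activity from the silenced maternal Peg3 allele in feeder-free female ES cells cultured 40 h with LIF. Luminescence is normalized to in-plate negative controls and fitted to the Hill equation.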
p53ts 39C tox = qHTS Screen for Compounds that Selectively Target Cancer Cells with p53 Mutations: Cytotoxicity of p53ts Cells at the Nonpermissive Temperature. H1299-p53A138V viability at 39C, ATP luminescence, 24 h. Potency, µM (top dose mostly 46.1 µM), inactives show at the highest dose activity change, negative = cell killing, usual class: cytotoxic. hit rate 1.5% among 130,000. AID 902, 2007; further: on the % scale 0 is the no-effect control and ±100 the full control effect; nearly all actives have a fitted effect of over 55% in size
An asterisk follows results filed as active; ? = inconclusive; / = not tested or not shown; [ ] = dose if it differs, or a comment. Unless noted, the call rests on the fitted dose curve; in most records, active means well fitted curve in the direction sought with a large enough effect; inconclusive means small, poorly fitted or top-dose-only effect, or another doubt; inactive means no such curve, though single readings can be large; an effect the other way counts as inactive or inconclusive. Potency means the concentration at half of the fitted maximal effect.

SMILES	p53ts 32C kill	IkB sig inh	Peg3 imprint	p53ts 39C tox
Cn1c(-c2ccc(Br)o2)nc2cc(Br)ccc21	?	-0.9%	-86.4%	?
Cc1nc(-c2ccccc2)sc1-c1ccc(SCC(=O)Nc2cccc(C(F)(F)F)c2)nn1	-9.1%	0.4%	-14.9%[10.9 µM]	10µM*
CN1CC(=O)Nc2cc(C(=O)O)ccc21	-0.6%	1.1%	-16.1%[10.9 µM]	-24.8%
CN1C=CC(=C2C(=O)c3ccccc3C2=O)C=C1	12.6µM*	-0.1%	-88.0%	10µM*
CC1CCN(C(=O)CSc2c3c(nc4cc(Cl)ccc24)CCCC3)CC1	-27.8%	?	6.8%[10.9 µM]	15.8µM*
Cc1ccc2nc3c(c(Nc4ccc(C)c(C)c4)c2c1)CCC3	?	?	-9.6%[10.9 µM]	10µM*
CC(C)(C)c1ccc(S(=O)(=O)/C=C\C#N)cc1	15.8µM*	?	-52.8%	20µM*
COc1ccc(NC(=O)c2ccc(-c3ccc(-c4noc(C)n4)cc3C)cc2)cc1OCCN(C)C	25.1µM*	?	-33.9%	7.94µM*
O=C(Nc1noc2ccccc12)c1ccc(F)cc1	10µM*	2.1%	-31.0%[10.9 µM]	?
O=C(Cn1c(=O)n(-c2ccccc2)c(=O)c2ccc(C(=O)NCc3ccc4c(c3)OCO4)cc21)Nc1ccc(Br)cc1F	-14.9%	2.0%	-13.9%[10.9 µM]	12.6µM*
COc1ccc(/C=C/C(=O)Nc2ccc3nc4c(c(Nc5ccc(OC)c(OC)c5)c3c2)CCCC4)cc1	11.2µM*	?	-34.8%[10.9 µM]	10µM*
C=C(CO)[C@H]1Cc2c(ccc3c(=O)c4c(oc23)COc2cc(OC)c(OC)cc2-4)O1	/	-1.4%[11.4 µM]	/	/
Cc1cccc(CSc2ncc(Cl)c(C(=O)Nc3nc4ccc(F)cc4s3)n2)c1	15.2%	1.3%	20.1%[10.9 µM]	-25.0%
CC(=O)c1ccc(OC2C=CC(C#Cc3ccc(Br)cc3)OC2CO)cc1 (stereo unspecified)	-1.3%[9.22 µM]	/	/	-10.5%[9.22 µM]
COc1ccc(C(=O)C(CN2CCOCC2)c2ccccc2)cc1F (stereo unspecified)	?	?	-28.0%	20µM*
c1ccc(-c2cnc(-c3cccnc3)o2)cc1	-29.1%	4.2%	-37.3%	-22.1%
CC(C)NC(=O)c1ccc(-n2c(-c3ccccc3)cc3c2CCCCC3)cc1	14.4%	?	-6.8%[10.9 µM]	-10.8%
CSc1ccc2c(c1)N(CCC1CCCCN1C)c1ccccc1S2 (stereo unspecified)	/	/	-31.8%	12.6µM*
c1ccc(/C(=N/Nc2nc3ccccc3s2)c2ccccn2)cc1	-1.8%[9.22 µM]	?	-29.0%[10.9 µM]	-26.0%[9.22 µM]
COc1cccc(NC(=O)c2oc3ccccc3c2NC(=O)c2ccc3c(c2)OCO3)c1	10µM*	2.6%	-2.9%	10µM*
CCOc1ccc(C(=O)c2cn(CC(=O)Nc3ccc(C)c(Cl)c3)c3ccc(OCC)cc3c2=O)cc1	0.3%	?	-14.9%[10.9 µM]	16.1%
CC(C)CCNC(=O)c1cccc(Nc2nc3ccccc3n3nnnc23)c1	?	?	-19.3%[10.9 µM]	10µM*
c1cn2cc(-c3ccc4c(c3)OCO4)nc2s1	15.8µM*	0.1%	-80.5%	12.6µM*
CC1CCc2onc(C(=O)N3CCN(c4cccc(Cl)c4)CC3)c2C1 (stereo unspecified)	-0.8%	?	-8.7%[10.9 µM]	3.6%
O=C(OCC1CO1)C1CCCCC1C(=O)OCC1CO1 (stereo unspecified)	3.1%[1.84 µM]	3.4%	-0.2%	31.6µM*
SMILES	p53ts 32C kill	IkB sig inh	Peg3 imprint	p53ts 39C tox
CCOC(=O)c1cc(-c2ccccc2)n(CCC(=O)NC2CCCCC2)c1C	-2.3%	-2.0%	-15.7%[10.9 µM]	-10.4%
Cc1cccc(C)c1Nc1c(-c2ccc(N3CCOCC3)cc2)nc2ncccn12	17.5%	-2.0%	-14.3%[10.9 µM]	-13.9%
Cc1ccc(-n2nc(-c3ccc(N)cc3)cc2N)cc1	-5.5%	2.4%	0.2%	-14.1%
COc1cc(C(=O)Nc2ccc(OCc3cc(=O)n4cccc(C)c4n3)cc2)cc(OC)c1OC	?	-0.2%	-10.2%[10.9 µM]	31.6µM*
CC(C)C(=O)Nc1cccc(NC(=O)c2cc3ccccc3o2)c1	?	?	-43.6%	?
COC(=O)CCC(=O)Oc1ccc(OC(=O)CCC(=O)OC)cc1	-8.1%	-0.1%	5.01µM*	2.0%
CCOC(=O)CCN1C(=O)[C@H]2[C@H]3[C@H](O)[C@H](O)C/C(=N/OCc4ccccc4)[C@H]3CC[C@@H]2C1=O	-8.0%[9.22 µM]	/	/	5.5%[9.22 µM]
Cc1[nH]c2ccccc2c1SCC(=O)N1CCOCC1	-5.4%	1.1%	-36.8%	12.6µM*
